Laboratory results published in PubChem BioAssay (EPA / NIEHS).
Results filed as inconclusive are left out. Active and inactive are the calls of the source. How the source made its calls, unless noted: active means hit-call score of the fitted dose curve at least 0.9, where 1 is the maximum; inactive means score below 0.9.

How the values were obtained:
[1] = ATG_NFI_CIS: Attagene CIS-FACTORIAL HepG2 Assay for human Nuclear Factor I (NFI) (AID 2282989); conditions: HepG2 cis-regulatory reporter, NFI response element transcription; actives raise or lower the signal
Summary of the method: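 HepG2, transient MRTU, 24 h exposure; RNA→cDNA→PCR→FAM label→HpaI→CE fluorescence. Bidirectional fit, DMSO = baseline.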

[2] = target: Myc proto-oncogene protein (Homo sapiens) (UniProt P01106); test: ATG_Myc_CIS: Attagene CIS-FACTORIAL HepG2 Assay for human Myelocytomatosis (Myc) Proto-Oncogene Transcription Factor (AID 2282990); conditions: HepG2, Attagene cis-reporter transcription factor activity; actives raise or lower the signal
Chain of Myc proto-oncogene protein (Homo sapiens) (P01106 whole entry, looked up): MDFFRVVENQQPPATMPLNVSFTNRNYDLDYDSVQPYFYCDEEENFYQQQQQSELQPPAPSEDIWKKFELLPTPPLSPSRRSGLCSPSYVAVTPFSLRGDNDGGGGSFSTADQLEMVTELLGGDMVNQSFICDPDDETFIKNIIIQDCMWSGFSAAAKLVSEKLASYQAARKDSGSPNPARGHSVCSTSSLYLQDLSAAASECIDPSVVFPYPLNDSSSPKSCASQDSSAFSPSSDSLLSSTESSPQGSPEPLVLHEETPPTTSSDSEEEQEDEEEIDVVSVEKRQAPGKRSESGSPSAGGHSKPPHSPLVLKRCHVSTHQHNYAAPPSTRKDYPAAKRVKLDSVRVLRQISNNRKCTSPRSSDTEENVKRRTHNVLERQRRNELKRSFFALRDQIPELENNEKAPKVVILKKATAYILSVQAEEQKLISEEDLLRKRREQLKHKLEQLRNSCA
Summary of the method: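 Multiplexed cis-reporter transcription in HepG2 cells after 24 h chemical treatment. Reporter mRNA measured by RT-PCR and capillary electrophoresis fluorescence; activity fitted bidirectionally against DMSO control.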

[3] = ATG_NF_kB_CIS: Attagene CIS-FACTORIAL HepG2 Assay for human Nuclear Factor Kappa B (NF-kB) (AID 2282991); conditions: HepG2 Attagene cis-factorial NF-kB reporter mRNA; actives raise or lower the signal
Summary of the method: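 HepG2 cells transiently transfected with multiplexed cis-element reporter units measuring endogenous transcription factor activity; reporter mRNA read 24 h after dosing by RT-PCR, fluorescent labelling, HpaI digestion and capillary electrophoresis. Bidirectional fit against DMSO baseline.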

[4] = ATG_NRF2_ARE_CIS: Attagene CIS-FACTORIAL HepG2 Assay for human Nuclear Factor Erythroid 2 Related Factor 2 (NFR2) response to Antioxidant Response Elements (ARE) (AID 2282992); conditions: HepG2 Attagene ARE/NRF2 reporter, transcription factor activity; actives raise or lower the signal
Summary of the method: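 Readout: reporter mRNA quantified by RT-PCR plus FAM-labelled primer extension, HpaI digestion and capillary electrophoresis, 24 h after dosing transfected HepG2 cells. Gain or loss of signal is fitted bidirectionally against DMSO baseline.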

[5] = ATG_Oct_MLP_CIS: Attagene CIS-FACTORIAL HepG2 Assay for human Octamer-Binding Transcription Factor (Oct) (AID 2282993); conditions: HepG2 Attagene cis-factorial Oct reporter, mRNA; actives raise or lower the signal
Summary of the method: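 Multiplexed cis-reporter assay in human liver HepG2 cells, 24 h incubation. Reporter RNA amplified and labelled, then resolved by capillary electrophoresis; DMSO serves as negative control and baseline.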

[6] = target: Cellular tumor antigen p53 (Homo sapiens) (UniProt P04637); test: ATG_p53_CIS: Attagene CIS-FACTORIAL HepG2 Assay for human p53 Transcription Factor (AID 2282994); conditions: HepG2 p53 cis-element reporter, Attagene mRNA; actives raise or lower the signal
Chain of Cellular tumor antigen p53 (Homo sapiens) (P04637 whole entry, looked up): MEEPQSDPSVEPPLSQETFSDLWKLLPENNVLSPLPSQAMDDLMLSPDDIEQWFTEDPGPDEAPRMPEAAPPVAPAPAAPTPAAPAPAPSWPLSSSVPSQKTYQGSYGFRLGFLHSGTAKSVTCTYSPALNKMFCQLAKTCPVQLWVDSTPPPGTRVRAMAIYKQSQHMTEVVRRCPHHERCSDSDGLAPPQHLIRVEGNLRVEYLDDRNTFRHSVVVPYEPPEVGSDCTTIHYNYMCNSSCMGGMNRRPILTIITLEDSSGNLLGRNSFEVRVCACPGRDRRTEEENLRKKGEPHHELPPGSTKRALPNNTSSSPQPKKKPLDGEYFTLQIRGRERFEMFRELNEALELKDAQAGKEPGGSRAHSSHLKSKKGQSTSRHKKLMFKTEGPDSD
Summary of the method: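 Read-out: reporter mRNA by RT-PCR plus capillary electrophoresis with fluorescence detection. Human HepG2 liver cells carried transfected multi-reporter cis-element constructs, dosed 24 h. Gain or loss of signal fitted bidirectionally against DMSO control.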

[7] = BSK_3C_TissueFactor: BioMAP Diversity Plus: 3C Assay for Tissue Factor Biomarker Activity (AID 2282997); conditions: BioMAP 3C HUVEC, tissue factor biomarker readout; actives raise or lower the signal
Summary of the method: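 Readout: Tissue Factor ELISA. Cells: human primary umbilical vein endothelium. Time: 24 h after dosing. Analysis: bidirectional fit, DMSO baseline.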

[8] = BSK_3C_uPAR: BioMAP Diversity Plus: 3C Assay for Urokinase-type plasminogen activator receptor (uPAR) Biomarker Activity (AID 2282998); conditions: BioMAP 3C HUVEC, uPAR biomarker ELISA; actives raise or lower the signal
Summary of the method: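 Dose primary human umbilical vein endothelial cells, incubate 24 h, measure cell-surface uPAR by ELISA, then fit the signal in both directions against the DMSO negative control.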

[9] = BSK_3C_VCAM1: BioMAP Diversity Plus: 3C Assay for Vascular cell adhesion molecule 1 (VCAM1) Biomarker Activity (AID 2282999); conditions: BioMAP 3C HUVEC, VCAM1 ELISA, cytokine-stimulated; actives raise or lower the signal
Summary of the method: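 Vascular primary endothelium (human umbilical vein) was exposed to chemicals and assayed 24 h later. VCAM-1 levels came from ELISA, with DMSO serving as baseline for bidirectional fitting.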

[10] = read-out: Intercellular Adhesion Molecule 1 (ICAM1), ICAM1 (gene 3383); test: BSK_3C_ICAM1: BioMAP Diversity Plus: 3C Assay for Intercellular Adhesion Molecule 1 (ICAM1) Biomarker Activity (AID 2283003); conditions: primary human endothelial cells (HUVEC); actives raise or lower the signal
Summary of the method: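 Using DMSO as baseline, bidirectional curve fitting was applied to ICAM-1 ELISA signals from HUVEC in the 3C system, measured 24 h after compound addition.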

[11] = BSK_3C_Proliferation: Cell Proliferation Assessment in the BioMAP Diversity Plus: 3C Assay (AID 2283006); conditions: primary human endothelial cells (HUVEC)
Summary of the method: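 Measured here: sulforhodamine B (0.1%) staining of TCA-fixed sub-confluent umbilical vein endothelial cultures 48 h post-dosing, absorbance 560 nm. DMSO served as negative control and baseline; both signal gain and loss were modelled.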

[12] = target: Peroxisome proliferator-activated receptor gamma (Homo sapiens) (UniProt P37231); test: ATG_PPARg_TRANS: Attagene TRANS-FACTORIAL HepG2 Assay for human Peroxisome Proliferator-activated Receptor-gamma (PPARg) (AID 2283007; active means hit-call score of the fitted dose curve at least 0.9, where 1 is the maximum)
Chain of Peroxisome proliferator-activated receptor gamma (Homo sapiens) (P37231 whole entry, looked up, the tested form may be a part): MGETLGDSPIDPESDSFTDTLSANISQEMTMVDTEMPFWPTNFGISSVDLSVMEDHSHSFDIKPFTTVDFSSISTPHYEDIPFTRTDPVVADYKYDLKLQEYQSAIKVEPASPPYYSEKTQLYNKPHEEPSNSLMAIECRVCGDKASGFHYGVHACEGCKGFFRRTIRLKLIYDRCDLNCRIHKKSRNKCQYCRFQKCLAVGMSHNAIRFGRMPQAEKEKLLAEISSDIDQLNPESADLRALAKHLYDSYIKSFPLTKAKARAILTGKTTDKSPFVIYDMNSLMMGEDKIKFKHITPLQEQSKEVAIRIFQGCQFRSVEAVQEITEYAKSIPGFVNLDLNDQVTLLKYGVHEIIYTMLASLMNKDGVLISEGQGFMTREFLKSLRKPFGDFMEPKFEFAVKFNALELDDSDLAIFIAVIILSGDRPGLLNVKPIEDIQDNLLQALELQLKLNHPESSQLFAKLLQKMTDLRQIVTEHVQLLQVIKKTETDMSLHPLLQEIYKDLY
Summary of the method: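 HepG2 cells transiently transfected with multiplexed GAL4-UAS reporter units and exogenous chimeric NR-Gal4 proteins; reporter mRNA quantified after 24 h compound exposure by RT-PCR, fluorescent labelling, HpaI digestion and capillary electrophoresis; gain-of-signal fitted versus DMSO baseline.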

[13] = target: Nuclear receptor subfamily 1 group I member 2 (Homo sapiens) (UniProt O75469); test: ATG_PXR_TRANS: Attagene TRANS-FACTORIAL HepG2 Assay for human Pregnane X Receptor (PXR) (AID 2283008; active means hit-call score of the fitted dose curve at least 0.9, where 1 is the maximum)
Chain of Nuclear receptor subfamily 1 group I member 2 (Homo sapiens) (O75469 whole entry, looked up, the tested form may be a part): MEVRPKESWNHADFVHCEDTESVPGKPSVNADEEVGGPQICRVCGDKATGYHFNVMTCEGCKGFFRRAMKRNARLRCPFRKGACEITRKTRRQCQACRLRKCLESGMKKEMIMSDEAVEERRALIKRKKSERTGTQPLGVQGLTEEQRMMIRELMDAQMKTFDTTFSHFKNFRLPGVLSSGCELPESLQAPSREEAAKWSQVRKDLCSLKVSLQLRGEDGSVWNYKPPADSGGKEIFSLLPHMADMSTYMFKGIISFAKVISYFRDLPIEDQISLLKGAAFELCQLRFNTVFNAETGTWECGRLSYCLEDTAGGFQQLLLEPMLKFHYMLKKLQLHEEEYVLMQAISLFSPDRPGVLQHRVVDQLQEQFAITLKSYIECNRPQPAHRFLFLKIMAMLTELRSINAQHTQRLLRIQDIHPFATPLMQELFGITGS
Summary of the method: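 Trans-factorial format: exogenous NR-Gal4 fusion activity, not endogenous factor, in transfected human HepG2 liver cells. After 24 h dosing, RNA isolated, reverse-transcribed, amplified and resolved by capillary electrophoresis; induction scored versus DMSO.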

[14] = target: human RAR-related Orphan Receptor beta (RORb), RORB (gene 6096) (UniProt Q92753); test: ATG_RORb_TRANS: Attagene TRANS-FACTORIAL HepG2 Assay for human RAR-related Orphan Receptor beta (RORb) (AID 2283010; active means hit-call score of the fitted dose curve at least 0.9, where 1 is the maximum)
Chain of human RAR-related Orphan Receptor beta (RORb), RORB (gene 6096) (Q92753 whole entry, looked up, the tested form may be a part): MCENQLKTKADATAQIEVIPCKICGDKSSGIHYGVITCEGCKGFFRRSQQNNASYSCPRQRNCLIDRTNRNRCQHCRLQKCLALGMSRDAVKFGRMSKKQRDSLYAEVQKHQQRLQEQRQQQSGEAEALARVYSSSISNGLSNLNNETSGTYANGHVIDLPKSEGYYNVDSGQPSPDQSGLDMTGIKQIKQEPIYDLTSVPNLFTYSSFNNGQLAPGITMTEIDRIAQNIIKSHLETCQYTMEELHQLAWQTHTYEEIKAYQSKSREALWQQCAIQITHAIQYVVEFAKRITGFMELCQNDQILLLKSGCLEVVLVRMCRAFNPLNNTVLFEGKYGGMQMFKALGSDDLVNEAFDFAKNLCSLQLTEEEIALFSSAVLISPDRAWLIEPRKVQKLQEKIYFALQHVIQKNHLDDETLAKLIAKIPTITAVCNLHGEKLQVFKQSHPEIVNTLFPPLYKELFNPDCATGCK
Summary of the method: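 Multiplexed transcription-factor reporter assay: HepG2 cells transiently carrying NR-Gal4/GAL4-UAS constructs, 24 h treatment, mRNA quantified by RT-PCR plus capillary electrophoresis fluorescence; activity scored as induction over DMSO.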

[15] = target: human Peroxisome Proliferator-activated Receptor alpha (PPARa), PPARA (gene 5465) (UniProt Q07869); test: ATG_PPARa_TRANS: Attagene TRANS-FACTORIAL HepG2 Assay for human Peroxisome Proliferator-activated Receptor alpha (PPARa) (AID 2283001; active means hit-call score of the fitted dose curve at least 0.9, where 1 is the maximum)
Chain of human Peroxisome Proliferator-activated Receptor alpha (PPARa), PPARA (gene 5465) (Q07869 whole entry, looked up, the tested form may be a part): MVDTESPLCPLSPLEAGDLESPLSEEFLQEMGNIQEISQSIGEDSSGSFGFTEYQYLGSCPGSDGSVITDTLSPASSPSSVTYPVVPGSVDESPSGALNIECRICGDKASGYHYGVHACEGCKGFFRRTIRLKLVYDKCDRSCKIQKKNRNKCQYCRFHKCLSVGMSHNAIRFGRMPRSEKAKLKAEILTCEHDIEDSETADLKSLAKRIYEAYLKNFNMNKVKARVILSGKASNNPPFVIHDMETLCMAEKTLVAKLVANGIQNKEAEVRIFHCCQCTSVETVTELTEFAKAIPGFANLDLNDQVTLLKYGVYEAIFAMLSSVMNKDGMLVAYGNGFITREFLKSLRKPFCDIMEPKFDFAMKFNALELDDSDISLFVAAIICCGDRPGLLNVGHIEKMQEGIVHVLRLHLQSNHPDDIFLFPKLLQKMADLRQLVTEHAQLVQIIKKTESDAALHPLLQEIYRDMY
Summary of the method: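 Exposure: 24 h, transiently transfected HepG2 cells. Endpoint: GAL4-UAS reporter mRNA, RT-PCR with capillary electrophoresis fluorescence. Baseline: DMSO; increases fitted.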

[16] = target: human Peroxisome Proliferator-activated Receptor delta (PPARd), PPARD (gene 5467) (UniProt Q03181); test: ATG_PPARd_TRANS: Attagene TRANS-FACTORIAL HepG2 Assay for human Peroxisome Proliferator-activated Receptor delta (PPARd) (AID 2283002; active means hit-call score of the fitted dose curve at least 0.9, where 1 is the maximum)
Chain of human Peroxisome Proliferator-activated Receptor delta (PPARd), PPARD (gene 5467) (Q03181 whole entry, looked up, the tested form may be a part): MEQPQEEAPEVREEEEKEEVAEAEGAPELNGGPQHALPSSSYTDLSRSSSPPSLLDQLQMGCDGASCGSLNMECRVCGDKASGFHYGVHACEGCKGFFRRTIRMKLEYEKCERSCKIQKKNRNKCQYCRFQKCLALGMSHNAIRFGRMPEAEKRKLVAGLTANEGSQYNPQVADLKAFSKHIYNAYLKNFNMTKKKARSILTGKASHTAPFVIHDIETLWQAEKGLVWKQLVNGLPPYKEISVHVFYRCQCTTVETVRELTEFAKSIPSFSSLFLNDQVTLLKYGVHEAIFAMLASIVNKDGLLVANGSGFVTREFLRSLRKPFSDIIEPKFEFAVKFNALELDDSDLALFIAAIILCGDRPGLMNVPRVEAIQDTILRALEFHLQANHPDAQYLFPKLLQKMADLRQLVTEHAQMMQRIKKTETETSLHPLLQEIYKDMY
Summary of the method: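 Multiplexed trans-activation format: HepG2 liver cells expressing exogenous NR-Gal4 chimeras and GAL4-UAS reporters were exposed for 24 h. Reporter mRNA was detected by RT-PCR with capillary electrophoresis fluorescence; activity fitted as gain of signal relative to DMSO.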

[17] = target: human Retinoic Acid Receptor beta (RARb), RARB (gene 5915) (UniProt P10826); test: ATG_RARb_TRANS: Attagene TRANS-FACTORIAL HepG2 Assay for human Retinoic Acid Receptor beta (AID 2283004; active means hit-call score of the fitted dose curve at least 0.9, where 1 is the maximum)
Chain of human Retinoic Acid Receptor beta (RARb), RARB (gene 5915) (P10826 whole entry, looked up, the tested form may be a part): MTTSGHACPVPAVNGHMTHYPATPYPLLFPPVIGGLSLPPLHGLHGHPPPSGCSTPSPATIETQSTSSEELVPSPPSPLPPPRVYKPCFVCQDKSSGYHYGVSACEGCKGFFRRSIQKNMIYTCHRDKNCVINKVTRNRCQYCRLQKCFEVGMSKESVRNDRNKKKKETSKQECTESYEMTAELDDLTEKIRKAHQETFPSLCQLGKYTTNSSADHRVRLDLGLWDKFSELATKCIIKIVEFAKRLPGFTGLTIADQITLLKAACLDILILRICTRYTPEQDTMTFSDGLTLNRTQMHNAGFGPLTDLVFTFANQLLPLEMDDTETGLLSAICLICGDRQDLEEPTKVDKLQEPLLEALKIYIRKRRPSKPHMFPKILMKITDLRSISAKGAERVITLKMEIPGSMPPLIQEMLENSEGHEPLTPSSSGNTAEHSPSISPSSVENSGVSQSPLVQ
Summary of the method: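 HepG2 cells transiently transfected with multiplexed GAL4-UAS reporter units expressing chimeric NR–Gal4 fusions; 24 h compound exposure. Reporter mRNA quantified by RT-PCR, 6-FAM labelling, HpaI digestion and capillary electrophoresis; gain-of-signal fitted against DMSO baseline.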

[18] = target: Retinoic acid receptor alpha (Homo sapiens) (UniProt P10276); test: ATG_RARa_TRANS: Attagene TRANS-FACTORIAL HepG2 Assay for human Retinoic Acid Receptor alpha (RARa) (AID 2283005; active means hit-call score of the fitted dose curve at least 0.9, where 1 is the maximum)
Chain of Retinoic acid receptor alpha (Homo sapiens) (P10276 whole entry, looked up, the tested form may be a part): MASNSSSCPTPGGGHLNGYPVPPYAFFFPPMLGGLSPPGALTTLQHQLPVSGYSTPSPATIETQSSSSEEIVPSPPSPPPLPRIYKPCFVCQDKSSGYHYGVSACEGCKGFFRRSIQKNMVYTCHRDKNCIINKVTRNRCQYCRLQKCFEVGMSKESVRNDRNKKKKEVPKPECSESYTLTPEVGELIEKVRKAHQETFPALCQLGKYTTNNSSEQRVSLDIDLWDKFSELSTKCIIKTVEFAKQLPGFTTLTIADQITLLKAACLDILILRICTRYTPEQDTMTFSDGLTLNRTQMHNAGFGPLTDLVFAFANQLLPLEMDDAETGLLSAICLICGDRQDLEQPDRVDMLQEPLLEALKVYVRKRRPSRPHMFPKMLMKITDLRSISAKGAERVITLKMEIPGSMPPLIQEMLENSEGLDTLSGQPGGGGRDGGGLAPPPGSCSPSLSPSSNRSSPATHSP
Summary of the method: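 HepG2 cells transiently transfected with multiple reporter units expressing chimeric RARα-GAL4 fusion, with GAL4-UAS-driven reporters. After 24 h compound exposure, reporter mRNA induction quantified by RT-PCR and capillary electrophoresis with fluorescent labeling; gain-of-signal fitted relative to DMSO control.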

[19] = target: human Retinoic Acid Receptor gamma (RARg), RARG (gene 5916) (UniProt P13631); test: ATG_RARg_TRANS: Attagene TRANS-FACTORIAL HepG2 Assay for human Retinoic Acid Receptor gamma (RARg) (AID 2283009; active means hit-call score of the fitted dose curve at least 0.9, where 1 is the maximum)
Chain of human Retinoic Acid Receptor gamma (RARg), RARG (gene 5916) (P13631 whole entry, looked up, the tested form may be a part): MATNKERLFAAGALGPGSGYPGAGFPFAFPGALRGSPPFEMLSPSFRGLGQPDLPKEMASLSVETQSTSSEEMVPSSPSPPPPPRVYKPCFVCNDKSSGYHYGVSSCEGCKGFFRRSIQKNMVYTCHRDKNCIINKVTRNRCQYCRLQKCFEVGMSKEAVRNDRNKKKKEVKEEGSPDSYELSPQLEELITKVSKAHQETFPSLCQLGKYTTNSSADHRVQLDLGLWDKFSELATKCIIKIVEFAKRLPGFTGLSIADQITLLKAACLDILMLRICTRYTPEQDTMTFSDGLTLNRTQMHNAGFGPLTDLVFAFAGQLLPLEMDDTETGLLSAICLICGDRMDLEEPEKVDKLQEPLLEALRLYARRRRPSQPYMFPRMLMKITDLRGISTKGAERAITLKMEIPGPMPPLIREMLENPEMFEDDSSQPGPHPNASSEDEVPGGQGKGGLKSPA
Summary of the method: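 Gain-of-signal relative to DMSO is reported from fluorescent capillary electrophoresis of RT-PCR reporter products. These came from HepG2 cells expressing transfected RARg-GAL4 chimeras with UAS reporters, harvested 24 h after dosing.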

Measured: AC50

[O-][Cl+2]([O-])O
inactive: [1] | [2] | [3] | [4] | [5] | [6]

C[C@H]1CCCC(=O)CCC/C=C/c2cc(O)cc(O)c2C(=O)O1
inactive: [1] | [2] | [3] | [4] | [6] | [15] | [16] | [12]
active: [5] 10.7 µM | [13] 0.407 µM

COc1cccc(C=O)c1
inactive: [1] | [2] | [3] | [4] | [5] | [6] | [17] | [13] | [14]

Cl/C=C/Cl
inactive: [1] | [2] | [3] | [4] | [5] | [6] | [14]

CCCCCCCCCl
not listed: [7] | [8] | [9] | [10] | [11] | [15] | [17]
inactive: all other assays above

CNC(=O)O/N=C/C(C)(C)S(C)=O (stereo unspecified)
inactive: [1] | [2] | [3] | [5] | [6] | [15] | [17] | [13]
active: [4] 55.1 µM | [12] 41.1 µM

COP(=O)(OC)OC
inactive: [1] | [2] | [3] | [4] | [5] | [6] | [15] | [13] | [14]

CC1(C)CCC(Cc2ccc(Cl)cc2)C1(O)Cn1cncn1 (stereo unspecified)
active: [4] 33.4 µM | [13] 1.84 µM
inactive: [1] | [2] | [3] | [5] | [15] | [16] | [12]

CC(=[OH+])/C=C(/C)[O-].CC(=[OH+])/C=C(/C)[O-].CC(=[OH+])/C=C(/C)[O-].[Al]
inactive: [1] | [2] | [3] | [4] | [5] | [6] | [15] | [12] | [13] | [14]
